Laboratory results published in PubChem BioAssay AID1159580 (chemical genetic matrix, 2015).
About 2,000 (36%) of roughly 5,500 compounds were called active. Roughly 18% stayed inconclusive and do not appear here. The list shows a part of the results. Values without a mark were called inactive. Cut-off read from the data, not from the text of the source: active = normalized growth mostly below about 0.91 (no sharp cut-off); inconclusive = no clear call, values can overlap the other calls; inactive = mostly above about 0.92.

Assay: chemical genetic growth profiling, strain panel (AID 1159580);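 note: tested at 20 µM; growth read once vehicle control cultures reached saturation at 30 °C; 1 = growth at the plate median or of vehicle wells; lower values mean less growth of the strain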
Details: growth OD

CN(C)C=Nc1nc2c(s1)CCc1ccccc1-2
normalized growth (S. cerevisiae deletion strains, locus YAL013W, strain DEP1, hits give low values): 0.953 | normalized growth (S. cerevisiae deletion strains, locus YBR229C, strain ROT2, hits give low values): 0.975 | normalized growth (S. cerevisiae deletion strains, locus YDL101C, strain DUN1, hits give low values): 0.964 | normalized growth (S. cerevisiae deletion strains, locus YDR150W, strain NUM1, hits give low values): 0.934 | normalized growth (S. cerevisiae deletion strains, locus YEL061C, strain CIN8, hits give low values): 0.878 (active) | normalized growth (S. cerevisiae deletion strains, locus YGR078C, strain PAC10, hits give low values): 0.989 | normalized growth (S. cerevisiae deletion strains, locus YHR030C, strain SLT2, hits give low values): 0.477 (active) | normalized growth (S. cerevisiae deletion strains, locus YHR087W, strain rtc3, hits give low values): 1.01 | normalized growth (S. cerevisiae deletion strains, locus YJL187C, strain SWE1, hits give low values): 0.972 | normalized growth (S. cerevisiae deletion strains, locus YJR043C, strain POL32, hits give low values): 0.994 | normalized growth (S. cerevisiae deletion strains, locus YJR075W, strain HOC1, hits give low values): 0.957 | normalized growth (S. cerevisiae deletion strains, locus YLR039C, strain RIC1, hits give low values): 0.794 | normalized growth (S. cerevisiae deletion strains, locus YLR058C, strain SHM2 (second series), hits give low values): 0.989 | normalized growth (S. cerevisiae deletion strains, locus YLR085C, strain ARP6, hits give low values): 0.622 (active) | normalized growth (S. cerevisiae deletion strains, locus YLR262C, strain YPT6, hits give low values): 0.811 (active) | normalized growth (S. cerevisiae deletion strains, locus YML094W, strain GIM5, hits give low values): 0.798 (active) | normalized growth (S. cerevisiae deletion strains, locus YMR219W, strain ESC1, hits give low values): 0.991 | normalized growth (S. cerevisiae deletion strains, locus YMR263W, strain SAP30, hits give low values): 0.977 | normalized growth (S. cerevisiae deletion strains, locus YNL153C, strain GIM3, hits give low values): 0.968 | normalized growth (S. cerevisiae deletion strains, locus YNL298W, strain CLA4 (second series), hits give low values): 0.825 (active) | normalized growth (S. cerevisiae deletion strains, locus YNL322C, strain KRE1, hits give low values): 0.994 | normalized growth (S. cerevisiae deletion strains, locus YNR030W, strain Alg12, hits give low values): 0.899 | normalized growth (S. cerevisiae deletion strains, locus YPL055C, strain LGE1, hits give low values): 0.799 (active) | normalized growth (S. cerevisiae deletion strains, locus YPL241C, strain CIN2, hits give low values): 0.819 (active) | normalized growth (S. cerevisiae deletion strains, locus YPR135W, strain CTF4, hits give low values): 0.635 (active) | normalized growth (S. cerevisiae strains, strain wild type, hits give low values): 0.997
